# Compounds with a hit are over-represented: about 19% of the library has one in this group of screens.
# RORg inh: inhibitors of mouse ROR gamma transcriptional activity; Potency, µM (highest dose often 53.6 µM), for inactives: at the top dose activity change, negative = inhibition, usual class: inhibitors; hit rate 5.4% among 310,000; Drosophila S2 Gal4-RORgamma UAS-luciferase reporter, 20 h; note: nearly all actives have a fitted effect of over 60% in size
#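 Drosophila S2 cells stably expressing Gal4-DBD/mouse RORγ fusion under metallothionein promoter plus UAS-luciferase; compound 1 h, then 700 uM CuSO4 induction for 20 h at ambient temperature; inhibition read as reduced luminescence.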
# DT40 TDP1 no CPT: qHTS for Inhibitors of human tyrosyl-DNA phosphodiesterase 1 (TDP1): qHTS in cells in absence of CPT; DT40 Tdp1-/- hTDP1 cells, no CPT, ATP luminescence, 48 h; Potency, µM (highest dose often 46.2 µM), for the others: at the top dose activity change, negative = growth inhibition, most hits filed as inhibitors; hit rate 15% among 420,000; AID 686978, 2013; note: nearly all actives have a fitted effect of over 55% in size
#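 Growth kinetics read by CellTiter-Glo luminescence after ≥48 hr at 37 °C. Cells: DT40 Tdp1-/- stably carrying human TDP1, 400 per well, compound exposure in the absence of CPT (DMSO vehicle).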
# DT40 TDP1 CPT: growth inhibition of DT40 Tdp1-/-;hTDP1 cells with camptothecin (screen for TDP1 inhibitors) | Potency, µM (series often up to 46.2 µM), for inactives: top-dose activity change, negative = growth inhibition, hits mostly inhibitors | chicken DT40 Tdp1-/-;hTDP1 cells + 20 nM CPT, ATP luminescence, 48 h | hit rate 12% among 420,000; note: nearly all actives have a fitted effect of over 55% in size
#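 Cell growth measured by CellTiter-Glo luminescence after a minimum 48 h, 37 C compound exposure with 20 nM CPT in Tdp1-knockout DT40 cells stably expressing hTDP1, seeded 400/well; qHTS titration format.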
# TDP1 block: TDP1 (human) enzyme inhibition. Q9NUW8. recombinant TDP1, AlphaScreen DNA substrate cleavage. Potency, µM (series often up to 130 µM), for the others: top-dose activity change, negative = inhibition, most hits filed as inhibitors. hit rate 0.28% among 350,000. AID 485290; note: nearly all actives have a fitted effect of over 40% in size
# Target sequence (Q9NUW8 whole entry, looked up): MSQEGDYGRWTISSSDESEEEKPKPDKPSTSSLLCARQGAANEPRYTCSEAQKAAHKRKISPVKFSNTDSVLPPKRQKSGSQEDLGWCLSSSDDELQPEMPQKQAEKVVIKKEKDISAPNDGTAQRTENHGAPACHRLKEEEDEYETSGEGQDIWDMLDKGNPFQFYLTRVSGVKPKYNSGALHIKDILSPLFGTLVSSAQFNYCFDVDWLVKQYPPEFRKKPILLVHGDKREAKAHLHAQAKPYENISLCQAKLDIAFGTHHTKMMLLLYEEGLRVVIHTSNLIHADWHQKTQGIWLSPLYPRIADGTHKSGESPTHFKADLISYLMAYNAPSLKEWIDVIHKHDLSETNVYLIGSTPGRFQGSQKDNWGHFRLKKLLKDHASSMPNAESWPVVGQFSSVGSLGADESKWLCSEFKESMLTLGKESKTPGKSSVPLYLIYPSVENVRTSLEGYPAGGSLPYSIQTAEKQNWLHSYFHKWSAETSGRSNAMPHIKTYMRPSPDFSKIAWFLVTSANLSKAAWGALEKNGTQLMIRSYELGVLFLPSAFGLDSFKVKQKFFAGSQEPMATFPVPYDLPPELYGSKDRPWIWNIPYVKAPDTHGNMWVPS
#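 Recombinant E. coli-expressed Tdp1 (1 nM) preincubated with compound 15 min at RT, then 5'-biotin/3'-phosphotyrosine-FITC DNA substrate (15 nM) added for 5 min. AlphaScreen beads (10 ug/ml) added, 10 min RT; tyrosine-FITC cleavage read as signal loss.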
# VP16 counter: counter-screen for ROR gamma inhibitors: Gal4-VP16 reporter. Drosophila S2 Gal4-VP16 UAS-luciferase, luminescence, 20 h. Potency, µM (doses to about 53.6 µM), inactives show at the top dose activity, negative = inhibition, actives largely listed as inhibitors. hit rate 3.5% among 310,000;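 note: Gal4-VP16 expression switched on by copper sulfate through the metallothionein promoter; nearly all actives have a fitted effect of over 50% in size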
# * hit, by the source's call; ? = inconclusive; · = no result shown; [ ] = another dose, or the depositor's remark. Calls come from the whole dose curve; as a rule, active = well fitted curve in the direction sought with a large enough effect; inconclusive = small, poorly fitted or top-dose-only effect, or another doubt; inactive = no such curve, though single readings can be large; an effect the other way counts as inactive or inconclusive. % is set by controls: 0 for no effect and ±100 for the full control effect; potency is the fitted concentration of half-maximal effect.
SMILES,RORg inh,DT40 TDP1 no CPT,DT40 TDP1 CPT,TDP1 block,VP16 counter
COc1ccc(CCNC(=O)CSc2nc3nc(C)c(Cc4ccc(C)cc4)c(C)n3n2)cc1OC,·,21µM*,?,5%,·
COc1cccc(C2=NN(C(=O)c3ccco3)C(O)(C(F)(F)F)C2)c1 (stereo not given),5.6µM*,?,-3%,-2%,?
COc1cccc(C(=O)COc2cccc(NC(=O)c3ccco3)c2)c1,19%,?,-27%,9%,-22%
Cc1cc(/C=C(/C#N)c2nc3ccccc3[nH]2)c(C)n1-c1cc(C(=O)O)cc(C(=O)O)c1,29%,-5%,27%,·,5%
CCCc1nc2c(C)cc(Br)cn2c1Cc1ccc(OC)cc1C,·,21µM*,?,·,·
CCCCN1C(=O)C(CC(=O)NC2CCCC2)CC(C(=O)N(C)C)=C1C (stereo not given),·,-12%,-2%,·,·
O=C(N/N=C/c1cccs1)c1n[nH]c2c1CCCC2,5µM*,21µM*,?,8%,7.9µM*
Cc1ccc(-n2c(SCC(=O)NCc3ccccc3)nc3n[nH]c(C)c3c2=N)cc1Cl,·,2.3µM*,4.1µM*,5%,·
CCc1ccccc1NC(=O)NC1CC2CCC(C1)N2Cc1cccs1 (stereo not given),17%,-26%,?,0%,-6%
CC1(C)OC(=O)C2=C(C[C@@H](CCc3ccccc3)O[C@@H]2c2ccc(F)cc2)O1,·,16µM*,?,·,·
CC(=O)c1cccc(NC(=S)NC(=O)c2ccccc2Br)c1,11µM*,-19%,5%,3%,-84%
Cc1ccc(C(=O)c2ccccc2C(=O)OCC(=O)Nc2ccc(SC(F)F)cc2)cc1,-6%,18µM*,?,0%,?
CCOC(=O)C1CCN(Cc2cc(C(C)(C)C)c(O)c(C(C)(C)C)c2)CC1,1%,18µM*,?,0%,-2%
Cc1c(C(=O)N2c3ccccc3Sc3ccccc32)cccc1[N+](=O)[O-],-1%,26µM*,?,1%,-13%
O=C(Cc1cccs1)N1CCCC(c2nc3c(nnn3Cc3ccc(F)cc3)c(=O)[nH]2)C1 (stereo not given),-2%,1%,-25%,5%,-4%
N=C1S/C(=C\c2ccccc2F)C(=O)N1c1ccc(F)cc1,-18%,?,?,-2%,-1%
COc1ccccc1N1CCN(CC(=O)c2c(C)[nH]c3cc(C)ccc23)CC1,17%,18µM*,?,5%,-8%
COc1cc(C(=O)NC(=S)Nc2ccc3c(c2)C(=O)N(C)C3=O)cc(OC)c1OC,2%,3.7µM*,-4%,-5%,-14%
O=C(NNC(=O)c1ccc(Br)s1)c1ccc(F)c(S(=O)(=O)N2CCOCC2)c1,·,-23%,?,0%,·
CCOc1ccccc1CN1CCN(Cc2c[nH]c3ccccc23)CC1CCO (stereo not given),0%,16µM*,9.2µM*,·,-5%
COC(=O)c1c(NC(=O)COC(=O)CCc2ccc(S(=O)(=O)N3CCOCC3)cc2)sc2c1CCC2,19%,-27%,?,0%,-8%
O=C(Cn1cnc2ccccc21)N/N=C/c1ccc([N+](=O)[O-])cc1,-1%,-5%,-7%,-6%,-8%
OCCCNc1ncnc2c1ncn2[C@H]1CN(Cc2ccc(-c3ccccc3)cc2)C[C@@H](CO)O1,·,21µM*,15µM*,·,·
N/C(=N/O)c1ccccc1N1CCC(Cc2ccccc2)CC1,4%,15µM*,?,2%,7%
CC(=O)OCON[N+]([O-])=NC(C)C,0%,?,11µM*,0%,28%
SMILES,RORg inh,DT40 TDP1 no CPT,DT40 TDP1 CPT,TDP1 block,VP16 counter
O=C(CCCC(=O)N(c1ccc2c(c1)OCCO2)C(C(=O)NC1CCCCC1)c1ccc(Cl)cc1)Nc1ccccn1 (stereo not given),-36%,?,?,5%,-1%[0.365 µM]
CC(=O)NC(C(=O)c1ccccc1)C(=O)c1ccccc1,-11%,-11%,-11%,1%,-17%
CCOc1ccc(C(=O)c2cn(CC(=O)Nc3ccc(Cl)cc3)c3cc4c(cc3c2=O)OCO4)cc1,·,13µM*,?,6%,·
CC(C)N(C(=O)CSc1nc2ccccc2n1Cc1ccccc1)C(C)C,?,?,?,0%,?
CN1CCc2c(sc3c2C(=O)NC(c2ccccc2)N3)C1 (stereo not given),4%,23µM*,?,3%,3%
CCOC(=O)Cc1csc(N/N=C/c2ccccc2)n1,16µM*,?,?,3%,-28%
CCN1C(=O)C(O)(CC(=O)c2ccccn2)c2ccccc21 (stereo not given),-3%,5.2µM*,5.8µM*,6%,-5%
COc1ccc(CCn2c(=S)[nH]c3cc(C(=O)NCc4ccco4)ccc3c2=O)cc1OC,15%,16µM*,21µM*,-3%,-3%
O=C1NC(Nc2nccs2)(C(F)(F)F)C(=O)N1CCc1ccccc1 (stereo not given),13µM*,-17%,-10%,0%,?
COC(=O)c1ccccc1NC(=O)c1cc(CN2CCCC2)on1,·,-5%,-2%,10%,·
COc1ccc(/C=C/C(=O)Nc2ccc3nc4n(c(=O)c3c2)CCCC4)cc1,1%,-22%,-18%,0%,-17%
O=C(O)COc1ccccc1-c1nc(-c2ccccc2)c(-c2ccccc2)[nH]1,28%,-12%,-22%,8%,3%
Cc1ccc2nc(NC(=O)CCn3c(=O)sc4ccccc43)sc2c1,30%,?,18µM*,2%,-8%
Cc1cn(-c2ccccc2)c(C)c1/C=N\Nc1nc(N2CCOCC2)nc(N2CCOCC2)n1,15%,?,?,-1%,-1%
O=C(O)CCC(=O)NNC(=O)c1ccc([N+](=O)[O-])cc1,-12%,?,?,3%,-1%
COc1cc2cc(C#N)c(SCC(=O)N3CCOCC3)nc2cc1OC,5%,-37%,-6%,2%,6%
Cc1cc(C)c(N=C2C(=O)Nc3ccccc32)c(C)c1,-33%,-27%,-14%,·,-2%
Cc1ccc(C)c(N2CCN(S(=O)(=O)c3c(C)[nH]c(C)c3C(=O)N3CCCCC3)CC2)c1,22%,?,?,9%,-22%
CCN1CSC(=S)N(Cc2ccc(OC)cc2)C1,14µM*,4.6µM*,5.2µM*,6%,13µM*
COc1ccc(-c2nc(=S)c3c(n2CCN2CCOCC2)CC(C)(C)OC3)cc1,12%,-18%,0%,1%,-3%
Cc1cccc(NC(=O)Cn2ncc3c4ccccc4n(Cc4ccccc4)c3c2=O)c1C,·,23µM*,?,0%,·
Cn1cnc(S(=O)(=O)N2CCc3ccccc32)c1,16%,-4%,13%,2%,-2%
CCCCN(C)C(=O)C1CCC(Cn2c(=O)[nH]c3ccsc3c2=O)CC1 (stereo not given),·,?,?,6%,·
